Data reported in a collection of fitness landscapes (doi:10.1016/j.celrep.2020.107928).
In all, about 81,000 sequences were measured (“one-hybrid fitness for binding parS DNA”: median about -0.17, highest 2% from about 0.51 on). This is one part of a sample in which the highest values are shown more often than they occur.

B1: Caulobacter ParB omega fusion; a variant is named by its letters at X, in order, B8GW30 (parent)
chain: MESVVVGEPGMSEGRRGLGRGLSALLGEVDAAPAQAPGEQLGGSREAPIEILQRNPDQPRRTFREEDLEDLSNSIREKGVLQPILVRPSPDTAGEYQIVAGERAWRAAQRAGLKTVPIMVRELDDLAVLEIGIIENVQRADLNVLEEALSYKVLMEKFERTQENIAQTIGKSXSHVANXMRLLXLPDEVQSYLVSGELTAXHARAIAAAADPVALAKQIIEGGLSVRETEALARKAPNLSAGKSKGGRPPRVKDTDTQALESDLSSVLGLDVSIDHRGSTGTLTITYATLEQLDDLCNRLTRGI

Variants of: B1
Assay: one-hybrid fitness for binding parS DNA (scaled: cognate 1, non-cognate 0); higher = stronger binding
Settings: with parS DNA site
Procedure, shortened: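 In E. coli USO, a HIS3 reporter with its site placed 19 bp from the promoter was used to select Caulobacter ParB variants randomised at four specificity codons. Growth lasted 48 hours at 37°C on histidine-free M9 containing 0.1 mM IPTG and 5 mM 3-AT. Fitness was taken as the log change in variant-to-wild-type read ratio from Illumina sequencing of pre- and post-selection plasmids, rescaled between the non-cognate and cognate sites.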

one-hybrid fitness for binding parS DNA, 0.384:
RYSN

one-hybrid fitness for binding parS DNA, 0.434:
RAPT

one-hybrid fitness for binding parS DNA, 0.287:
RWMA

one-hybrid fitness for binding parS DNA, 0.701:
RRDC

one-hybrid fitness for binding parS DNA, 0.223:
RYCH

one-hybrid fitness for binding parS DNA, 0.503:
RHMA

one-hybrid fitness for binding parS DNA, 0.978:
RYYS

one-hybrid fitness for binding parS DNA, 0.619:
RRCC

one-hybrid fitness for binding parS DNA, 0.757:
RYIC

one-hybrid fitness for binding parS DNA, 1.03:
RALS
RAYS
RIYG

one-hybrid fitness for binding parS DNA, 0.682:
RAIT

one-hybrid fitness for binding parS DNA, 0.408:
RYGN

one-hybrid fitness for binding parS DNA, 0.615:
RRNC

one-hybrid fitness for binding parS DNA, 0.29:
RIRH

one-hybrid fitness for binding parS DNA, 0.693:
RRIT

one-hybrid fitness for binding parS DNA, 0.211:
RALH

one-hybrid fitness for binding parS DNA, 0.628:
RYIT

one-hybrid fitness for binding parS DNA, 0.796:
RSKT

one-hybrid fitness for binding parS DNA, 0.431:
RALN

one-hybrid fitness for binding parS DNA, 0.375:
RYRN

one-hybrid fitness for binding parS DNA, 0.912:
RYQS

one-hybrid fitness for binding parS DNA, 0.846:
RVIC

one-hybrid fitness for binding parS DNA, 0.824:
RYRS

one-hybrid fitness for binding parS DNA, 0.679:
RRFC

one-hybrid fitness for binding parS DNA, 0.271:
RRAM

one-hybrid fitness for binding parS DNA, 0.395:
RIRN

one-hybrid fitness for binding parS DNA, 0.252:
DVGK

one-hybrid fitness for binding parS DNA, 0.991:
RLFG

one-hybrid fitness for binding parS DNA, 0.544:
RWVC

one-hybrid fitness for binding parS DNA, 0.6:
RIMA

one-hybrid fitness for binding parS DNA, 0.553:
RYMA

one-hybrid fitness for binding parS DNA, 0.623:
RRFT

one-hybrid fitness for binding parS DNA, 0.565:
RAMA

one-hybrid fitness for binding parS DNA, 0.649:
RRQS

one-hybrid fitness for binding parS DNA, 0.669:
RRLC

one-hybrid fitness for binding parS DNA, 0.613:
RLMA
RQNA

one-hybrid fitness for binding parS DNA, 0.634:
RRRC

one-hybrid fitness for binding parS DNA, 0.955:
RIRG

one-hybrid fitness for binding parS DNA, 0.477:
RYPC

one-hybrid fitness for binding parS DNA, 0.54:
RKMA

one-hybrid fitness for binding parS DNA, 0.896:
RWKC

one-hybrid fitness for binding parS DNA, 0.403:
RYPT

one-hybrid fitness for binding parS DNA, 0.576:
RSMA

one-hybrid fitness for binding parS DNA, 0.582:
RTMA

one-hybrid fitness for binding parS DNA, 0.809:
RRMA

one-hybrid fitness for binding parS DNA, 0.901:
RYGS

one-hybrid fitness for binding parS DNA, 0.748:
RCKT

one-hybrid fitness for binding parS DNA, 1.05:
RAWS

one-hybrid fitness for binding parS DNA, 0.225:
HRMC

one-hybrid fitness for binding parS DNA, 0.637:
RVPC

one-hybrid fitness for binding parS DNA, 0.421:
RYHN

one-hybrid fitness for binding parS DNA, 0.939:
RYIS

one-hybrid fitness for binding parS DNA, 0.942:
RAIS

one-hybrid fitness for binding parS DNA, 0.47:
RNMA

one-hybrid fitness for binding parS DNA, 0.643:
RMMA

one-hybrid fitness for binding parS DNA, 0.596:
RRSC

one-hybrid fitness for binding parS DNA, 0.673:
RAPS

one-hybrid fitness for binding parS DNA, 0.265:
RIYF

one-hybrid fitness for binding parS DNA, 0.921:
RYHS

one-hybrid fitness for binding parS DNA, 0.301:
RAIN

one-hybrid fitness for binding parS DNA, 0.908:
RARS

one-hybrid fitness for binding parS DNA, 0.614:
RRQN

one-hybrid fitness for binding parS DNA, 0.597:
RRAC

one-hybrid fitness for binding parS DNA, 0.27:
RWVM

one-hybrid fitness for binding parS DNA, 0.546:
RQDA

one-hybrid fitness for binding parS DNA, 1.01:
RLAG

one-hybrid fitness for binding parS DNA, 0.334:
RVIN

one-hybrid fitness for binding parS DNA, 0.377:
RKYY

one-hybrid fitness for binding parS DNA, 0.283:
RGMA

one-hybrid fitness for binding parS DNA, 0.911:
RYSS

one-hybrid fitness for binding parS DNA, 0.99:
RYWS

one-hybrid fitness for binding parS DNA, 0.364:
RRSM

one-hybrid fitness for binding parS DNA, ≤ 0.2:
NMTN
HQTD
CKKK
SMHA
LLCV
RNEW
RGLD
RGLN
GMLK
TTDG
RVPH
RVIH
RVPN
HYPN
ITNM
RSKK
RPKT
RDKT
PRHS
MIYR
VPKS
TLQM
AYMA
NTMA
NRMA
DRMA
DTMA
SYMA
NGLP
DLGV
QGYV
HVLF
IQVR
RYHV
WPYE
RRPL
ALDW
VVHY
RDMA
PLIV
KHAR
MMTD
HGPW
CYVF
NKSN
THAA
YECR
PLHI
EKSD
KREK
QAYP
PIYC
RPMA
VSPG
TMCY
DQLR
RRPP
RRID
RRPH
RRIF
DSHR
CMQS
SCFI
RRLP
RRSF
RRLH
RRRF
RRRQ
RRNQ
RRNF
LYTA
EYRT
PNAE
HFHS
VVVF
PGKV
GQNG
PYHE
FDPI
RFFL
AVTF
CQAV
NQES
DRYC
RRDQ
RRDR
NRYC
RRCF
RRCH
LWSC
LRPV
PQAG
ETTN
QYKG
CTWT
MGFG
GQDP
EEAD
RRFK
RRAF
RRFQ
RRAQ
PVDT
CRAT
RDEQ
RRAK
RRFF
RRFR
STSS
HRSN
NLCV
TTRK
RAPN
RAID
RAPP
RAYP
MHTT
SHEG
FDNL
CPKA
QTHW
PVVK
LDQC
EKET
VKMG
GMPS
RAWP
RARH
RAWD
RAIP
GPSP
PSKI
CYMT
DQPL
FLGS
RIYK
PSLL
FVQI
SSST
LRVT
AKQS
WRGT
LTAS
HNMS
RRQD
RRQH
RRQP
DHPT
RGVM
LQKG
QYAK
TQYT
RLFK
RLAD
AIYN
WEYM
NPSH
VRSD
RAIV
RPEN
CYEL
HDFT
NCIT
RYYD
RYYP
RYIP
RYCP
RYQD
RYQH
RYID
LVWD
NPHT
PSHS
DITP
NQLR
PVNW
YEPV
CIDV
MSHI
RYSH
RYRD
RYGD
RYHD
PQCT
AYIG
HGTM
RYRV
SHLR
VPHG
KAVS
RYWH
RYPD
RYLH
RYPP
PNPL
SDTR
MCER
YVVN
HTHM
APRT
VFSS
NMCG
TSPA
VQAC
NLYH
RYIF
VSVG
ATKL
LWCV
TMIC
GTRS
WREM
KDAT
KNTT
RWKK
RWVD

one-hybrid fitness for binding parS DNA, 0.206:
RYLD

one-hybrid fitness for binding parS DNA, 0.65:
RGLS

one-hybrid fitness for binding parS DNA, 0.609:
RCMA

one-hybrid fitness for binding parS DNA, 0.288:
RWKF

one-hybrid fitness for binding parS DNA, 0.445:
RAYN

one-hybrid fitness for binding parS DNA, 0.958:
RYCS

one-hybrid fitness for binding parS DNA, 0.324:
RRQM

one-hybrid fitness for binding parS DNA, 0.562:
RRAT

one-hybrid fitness for binding parS DNA, 0.352:
RYIY

one-hybrid fitness for binding parS DNA, 0.63:
RRYC

one-hybrid fitness for binding parS DNA, 0.422:
RYWN

one-hybrid fitness for binding parS DNA, 0.419:
RARN

one-hybrid fitness for binding parS DNA, 0.635:
RYPS

one-hybrid fitness for binding parS DNA, 0.369:
REKT
RLFM

one-hybrid fitness for binding parS DNA, 0.442:
RLAN

one-hybrid fitness for binding parS DNA, 0.504:
RFMA

one-hybrid fitness for binding parS DNA, 0.986:
RYLS

one-hybrid fitness for binding parS DNA, 0.761:
RRPT
